Assay results as given in PubChem BioAssay AID2284191 (EPA ToxCast).
Active and inactive are the calls of the source. Rule for the calls: active = hit-call score of the fitted dose curve at least 0.9, where 1 is the maximum; inactive = score below 0.9.

molecular target: human Serotonin Receptor 5-HT5A Agonism, HTR5A (gene 3361) (UniProt P47898); assay: ERF_FR_GPCR_hHTR5A: Eurofins (ERF) G Protein-Coupled Receptor (GPCR) Radioligand Binding LeadHunter Assay for human Serotonin Receptor 5-HT5A Agonism
Sequence (P47898 whole entry, looked up): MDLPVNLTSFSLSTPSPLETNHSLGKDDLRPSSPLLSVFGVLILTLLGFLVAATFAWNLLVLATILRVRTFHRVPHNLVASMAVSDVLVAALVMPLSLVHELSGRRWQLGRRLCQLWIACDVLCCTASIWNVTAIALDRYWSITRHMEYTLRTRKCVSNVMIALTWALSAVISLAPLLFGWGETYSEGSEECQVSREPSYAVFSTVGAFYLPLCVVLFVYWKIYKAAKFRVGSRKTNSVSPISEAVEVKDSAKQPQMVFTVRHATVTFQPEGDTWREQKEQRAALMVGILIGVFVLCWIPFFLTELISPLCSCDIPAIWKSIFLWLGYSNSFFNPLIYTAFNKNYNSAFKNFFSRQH
Experimental: ERF_FR_GPCR_hHTR5A is a biochemical, single-readout assay that uses extracted gene-proteins in a cell-free assay. Measurements were taken 2 hour after chemical dosing in a 96-well plate. See 5-HT5A Human Serotonin GPCR Binding (Agonist Radioligand) Assay, Cerep.ERF_FR_GPCR_hHTR5A is an assay component calculated from the ERF_FR_GPCR_hHTR5A assay. It is designed to measure radioligand binding using a type of binding reporter as detected by scintillation counting with radiometry technology.Data from the assay component ERF_FR_GPCR_hHTR5A was analyzed at the assay endpoint, ERF_FR_GPCR_hHTR5A, in the positive analysis fitting direction relative to DMSO as the negative control and baseline of activity. Using a type of binding reporter, gain-of-signal activity can be used to understand changes in binding as they relate to gene HTR5A. To generalize the intended target to other relatable targets, this assay endpoint is annotated to the gpcr intended target family, where the subfamily is serotonin.
Human cells are incubated for 120 minutes at 37 C with [3H]LSD ligand (1.5 nM) and serotonin as control inhibitor. Test Sample Requirements: Minimum for 1) Screen: 60 ul of 10 mM stock -OR- 1 mg (pre-weighed) for 10 uM final testing. 2) Dose Response: 90 ul of 10 mM stock -OR- 1 mg (pre-weighed) for a top concentration at 10 uM.

Compound	AC50
O=C(/C=C/c1ccc(O)cc1)CC(=O)/C=C/c1ccc(O)cc1	1680 nM (active)
